Test results published in the supplement of paper PMC10849652.
About 8,800 targets were measured; listed, in parts, are those with a hit and a random draw of the rest. About 0.5% of all pairs of compound and target were hits. Unmarked numbers belong to inactive results.

Key:
Experiment in all cases: log2 fold change, soluble protein after heating vs DMSO (PISA); higher = thermal stabilisation; K562 lysate, 10 uM; active = over 0.2 and 3.5 SD of the protein, either way, in both replicates (recomputed)
[1] = compound: NCC(=O)Nc1ccc(-n2nc(C(F)(F)F)cc2-c2ccc3c(ccc4ccccc43)c2)cc1
Outline: (§1)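 Dounce homogenisation of K562 pellets in PBS pH 7.4 with 1 mM MgCl2 produced a crude extract, used at 1 mg/mL protein. Exposure to 10 μM compound lasted 30 min, and aliquots were then heated for 3 min across 48°C-58°C, pooled and brought to 0.5% NP-40 at 4°C. The supernatant after 21,000xg for 90 min was quantified by TMTpro 16plex LC-MS/MS with channel sums equalised. Duplicate values are given as log-two fold change in thermal stability relative to solvent controls.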

[2] = compound: O=C(CCCCCCC(=O)Nc1ccccc1)NO [vorinostat]
Outline: as §1

[3] = compound: O=C(O)c1ccc2c(c1)nc(Nc1cccc(Cl)c1)c1ccncc12 [silmitasertib]
Outline: as §1

[4] = compound: O=C1NC(=O)C(c2cnc3ccccn23)=C1c1cn2c3c(cc(F)cc13)CN(C(=O)N1CCCCC1)CC2
Outline: as §1

[5] = compound: c1cn2cc(-c3ccc4cn[nH]c4c3)nc(Nc3ccc(N4CCOCC4)cc3)c2n1 [entospletinib]
Outline: as §1

Sequence of UniProt P04004 (P04004 whole entry, looked up): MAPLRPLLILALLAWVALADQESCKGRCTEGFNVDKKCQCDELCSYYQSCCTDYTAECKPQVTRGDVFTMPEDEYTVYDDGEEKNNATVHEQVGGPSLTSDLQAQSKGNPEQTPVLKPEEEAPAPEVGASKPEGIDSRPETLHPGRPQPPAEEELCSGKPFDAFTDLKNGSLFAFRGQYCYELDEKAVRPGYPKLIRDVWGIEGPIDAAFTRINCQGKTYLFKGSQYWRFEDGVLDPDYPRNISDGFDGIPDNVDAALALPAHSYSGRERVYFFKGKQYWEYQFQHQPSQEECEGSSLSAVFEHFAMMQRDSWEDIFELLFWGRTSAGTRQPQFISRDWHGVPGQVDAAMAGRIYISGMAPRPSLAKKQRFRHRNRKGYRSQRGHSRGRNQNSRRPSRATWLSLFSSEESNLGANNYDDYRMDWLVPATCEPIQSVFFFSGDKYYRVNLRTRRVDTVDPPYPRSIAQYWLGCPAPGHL
Sequence of UniProt Q9HAV4 (Q9HAV4 whole entry, looked up): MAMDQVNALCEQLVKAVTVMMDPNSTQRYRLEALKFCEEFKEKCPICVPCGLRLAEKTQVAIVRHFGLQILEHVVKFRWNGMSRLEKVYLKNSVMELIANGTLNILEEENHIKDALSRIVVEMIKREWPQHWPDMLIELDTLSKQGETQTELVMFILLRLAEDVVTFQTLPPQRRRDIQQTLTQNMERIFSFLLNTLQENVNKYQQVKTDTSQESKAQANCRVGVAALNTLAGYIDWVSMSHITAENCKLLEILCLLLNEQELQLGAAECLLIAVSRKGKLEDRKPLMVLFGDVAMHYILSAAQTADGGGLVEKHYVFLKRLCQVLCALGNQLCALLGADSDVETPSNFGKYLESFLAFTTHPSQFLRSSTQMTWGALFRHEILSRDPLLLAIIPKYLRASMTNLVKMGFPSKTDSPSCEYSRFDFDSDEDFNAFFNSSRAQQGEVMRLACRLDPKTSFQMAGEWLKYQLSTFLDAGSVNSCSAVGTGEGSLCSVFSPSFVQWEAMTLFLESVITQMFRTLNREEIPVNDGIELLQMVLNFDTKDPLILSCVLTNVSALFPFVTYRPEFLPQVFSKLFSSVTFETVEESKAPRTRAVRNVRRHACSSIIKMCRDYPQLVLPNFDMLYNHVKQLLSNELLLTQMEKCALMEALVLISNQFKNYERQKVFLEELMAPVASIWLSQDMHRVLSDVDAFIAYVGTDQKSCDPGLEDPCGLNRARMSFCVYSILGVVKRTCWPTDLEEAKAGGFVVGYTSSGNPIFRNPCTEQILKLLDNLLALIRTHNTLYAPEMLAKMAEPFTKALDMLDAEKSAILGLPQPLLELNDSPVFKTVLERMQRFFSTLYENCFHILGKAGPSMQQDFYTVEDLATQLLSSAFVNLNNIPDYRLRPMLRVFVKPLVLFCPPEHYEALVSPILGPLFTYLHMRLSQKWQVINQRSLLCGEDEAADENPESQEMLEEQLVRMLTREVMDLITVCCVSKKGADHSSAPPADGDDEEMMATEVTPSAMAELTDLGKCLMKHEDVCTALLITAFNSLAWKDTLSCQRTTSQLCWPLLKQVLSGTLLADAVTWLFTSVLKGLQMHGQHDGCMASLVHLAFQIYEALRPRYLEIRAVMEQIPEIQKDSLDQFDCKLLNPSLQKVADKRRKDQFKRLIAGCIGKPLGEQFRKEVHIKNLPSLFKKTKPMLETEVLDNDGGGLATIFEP
Sequence of UniProt Q5T200 (Q5T200 whole entry, looked up): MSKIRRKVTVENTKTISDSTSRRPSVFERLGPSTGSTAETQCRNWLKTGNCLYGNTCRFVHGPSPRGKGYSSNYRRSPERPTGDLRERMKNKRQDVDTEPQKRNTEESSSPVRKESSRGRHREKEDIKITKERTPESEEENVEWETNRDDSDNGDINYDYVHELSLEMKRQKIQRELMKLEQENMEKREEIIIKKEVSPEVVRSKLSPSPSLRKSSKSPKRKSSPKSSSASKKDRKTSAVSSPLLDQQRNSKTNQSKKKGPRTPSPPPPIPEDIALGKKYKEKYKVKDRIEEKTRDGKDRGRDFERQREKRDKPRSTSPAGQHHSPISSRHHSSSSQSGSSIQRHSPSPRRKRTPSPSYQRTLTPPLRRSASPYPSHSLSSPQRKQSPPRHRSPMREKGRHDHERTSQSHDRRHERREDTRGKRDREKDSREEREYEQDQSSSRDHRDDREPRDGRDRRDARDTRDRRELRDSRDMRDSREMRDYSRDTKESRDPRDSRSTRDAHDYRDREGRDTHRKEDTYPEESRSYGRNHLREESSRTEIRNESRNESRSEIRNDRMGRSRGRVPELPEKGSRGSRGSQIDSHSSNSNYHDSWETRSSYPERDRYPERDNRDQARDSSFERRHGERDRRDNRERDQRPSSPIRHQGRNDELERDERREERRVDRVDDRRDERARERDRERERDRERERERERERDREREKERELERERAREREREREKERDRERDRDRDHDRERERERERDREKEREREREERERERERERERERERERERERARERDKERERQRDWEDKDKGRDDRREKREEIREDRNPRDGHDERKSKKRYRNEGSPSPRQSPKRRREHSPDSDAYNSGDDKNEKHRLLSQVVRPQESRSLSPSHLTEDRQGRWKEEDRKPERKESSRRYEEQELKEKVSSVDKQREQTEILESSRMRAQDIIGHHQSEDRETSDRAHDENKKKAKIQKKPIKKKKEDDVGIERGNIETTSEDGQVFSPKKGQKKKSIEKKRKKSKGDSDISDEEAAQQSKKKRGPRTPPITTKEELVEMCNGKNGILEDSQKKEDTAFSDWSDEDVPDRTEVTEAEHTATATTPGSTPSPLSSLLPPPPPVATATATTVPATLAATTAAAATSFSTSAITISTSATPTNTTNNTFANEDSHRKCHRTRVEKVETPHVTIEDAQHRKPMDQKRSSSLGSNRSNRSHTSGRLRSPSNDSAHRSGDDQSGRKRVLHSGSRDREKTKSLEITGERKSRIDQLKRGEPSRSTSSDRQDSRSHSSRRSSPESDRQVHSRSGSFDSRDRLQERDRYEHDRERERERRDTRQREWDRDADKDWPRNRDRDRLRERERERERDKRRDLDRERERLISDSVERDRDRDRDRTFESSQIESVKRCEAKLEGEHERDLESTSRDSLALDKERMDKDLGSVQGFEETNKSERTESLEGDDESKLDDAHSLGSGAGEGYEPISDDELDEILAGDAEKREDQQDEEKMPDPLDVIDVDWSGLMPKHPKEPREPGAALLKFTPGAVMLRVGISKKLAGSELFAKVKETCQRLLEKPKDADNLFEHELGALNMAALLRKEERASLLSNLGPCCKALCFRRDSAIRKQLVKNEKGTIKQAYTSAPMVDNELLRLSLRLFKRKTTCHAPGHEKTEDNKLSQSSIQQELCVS
Sequence of UniProt Q96QU8 (Q96QU8 whole entry, looked up): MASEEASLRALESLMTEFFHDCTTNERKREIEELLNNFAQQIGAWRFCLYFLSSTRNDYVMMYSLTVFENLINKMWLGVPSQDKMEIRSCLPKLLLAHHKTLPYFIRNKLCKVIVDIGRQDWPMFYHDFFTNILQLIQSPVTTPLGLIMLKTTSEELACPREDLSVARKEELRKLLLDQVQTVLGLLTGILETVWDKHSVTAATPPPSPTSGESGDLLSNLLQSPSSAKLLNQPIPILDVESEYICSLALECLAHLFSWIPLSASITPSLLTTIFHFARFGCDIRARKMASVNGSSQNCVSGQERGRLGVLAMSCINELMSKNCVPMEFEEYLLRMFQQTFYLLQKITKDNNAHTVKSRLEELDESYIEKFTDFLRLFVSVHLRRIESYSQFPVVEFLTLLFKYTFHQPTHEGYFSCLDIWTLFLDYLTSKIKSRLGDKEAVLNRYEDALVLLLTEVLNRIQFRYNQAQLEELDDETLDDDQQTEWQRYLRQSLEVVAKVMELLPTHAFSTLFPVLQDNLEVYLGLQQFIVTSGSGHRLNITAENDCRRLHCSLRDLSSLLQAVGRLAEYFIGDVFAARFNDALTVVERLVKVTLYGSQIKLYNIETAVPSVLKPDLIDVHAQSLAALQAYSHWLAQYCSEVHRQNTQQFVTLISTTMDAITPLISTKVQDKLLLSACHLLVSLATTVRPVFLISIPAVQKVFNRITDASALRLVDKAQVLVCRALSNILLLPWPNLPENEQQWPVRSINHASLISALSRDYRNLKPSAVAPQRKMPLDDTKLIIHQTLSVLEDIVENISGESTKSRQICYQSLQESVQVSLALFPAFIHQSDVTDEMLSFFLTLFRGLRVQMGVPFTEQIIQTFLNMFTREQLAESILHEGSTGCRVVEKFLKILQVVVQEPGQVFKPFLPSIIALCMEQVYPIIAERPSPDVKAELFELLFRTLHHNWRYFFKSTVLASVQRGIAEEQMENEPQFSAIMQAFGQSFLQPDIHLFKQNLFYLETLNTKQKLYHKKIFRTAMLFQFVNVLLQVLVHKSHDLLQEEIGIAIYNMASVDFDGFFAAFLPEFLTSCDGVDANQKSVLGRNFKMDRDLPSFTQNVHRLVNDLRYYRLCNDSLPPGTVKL
Sequence of UniProt Q86WB0 (Q86WB0 whole entry, looked up): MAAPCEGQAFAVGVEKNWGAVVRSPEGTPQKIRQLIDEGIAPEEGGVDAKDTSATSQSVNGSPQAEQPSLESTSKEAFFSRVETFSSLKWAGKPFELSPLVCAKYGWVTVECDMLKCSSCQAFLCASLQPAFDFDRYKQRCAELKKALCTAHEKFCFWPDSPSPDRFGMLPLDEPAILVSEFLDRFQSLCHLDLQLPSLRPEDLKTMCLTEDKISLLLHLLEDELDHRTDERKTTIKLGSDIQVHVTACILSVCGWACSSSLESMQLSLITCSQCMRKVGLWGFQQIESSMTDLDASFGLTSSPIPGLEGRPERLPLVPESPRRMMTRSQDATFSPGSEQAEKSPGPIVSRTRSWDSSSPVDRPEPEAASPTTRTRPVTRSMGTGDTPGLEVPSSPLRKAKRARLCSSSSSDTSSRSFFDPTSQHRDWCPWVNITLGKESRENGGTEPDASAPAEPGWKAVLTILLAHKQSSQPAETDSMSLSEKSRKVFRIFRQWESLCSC

| Target | log2 fold change [1] | log2 fold change [2] | log2 fold change [3] | log2 fold change [4] | log2 fold change [5] |
| --- | --- | --- | --- | --- | --- |
| ZNF593 (UniProt O00488) | -0.029 | 0.191 | -0.001 | 0.044 | 0.027 |
| XPO6 (UniProt Q96QU8) | -0.034 | -0.401 (active) | 0.049 | -0.031 | -0.027 |
| USP10 isoform 2 (UniProt Q14694) | 0.022 | -0.294 (active) | 0 | -0.002 | -0.002 |
| WDCP (UniProt Q9H6R7) | -0.066 | -0.233 (active) | 0.022 | 0.02 | -0.036 |
| ZC3HC1 (UniProt Q86WB0) | 0.021 | -0.368 (active) | -0.034 | -0.03 | 0.01 |
| XPO5 (UniProt Q9HAV4) | 0 | -0.574 (active) | 0.035 | 0.011 | 0.015 |
| ZNF598 isoform 3 (UniProt Q86UK7) | 0.01 | -0.338 (active) | 0 | 0.024 | -0.017 |
| VPS16 (UniProt Q9H269) | -0.047 | -0.543 (active) | 0.076 | -0.01 | 0.03 |
| ZFPM1 (UniProt Q8IX07) | -0.009 | -0.251 (active) | 0 | -0.03 | -0.021 |
| UNC13D (UniProt Q70J99) | 0.022 | -0.211 (active) | 0.002 | -0.006 | 0.026 |
| ZNF845 (UniProt Q96IR2) | -0.074 | -0.297 | 0.364 (active) | -0.113 | – |
| ZMAT2 (UniProt Q96NC0) | 0.033 | 0.188 | -0.051 | -0.024 | 0.021 |
| VPS37B (UniProt Q9H9H4) | 0.029 | -0.349 (active) | 0.045 | -0.035 | -0.058 |
| ZC3H13 (UniProt Q5T200) | 0.174 | -0.052 | -0.008 | -0.104 | 0.001 |
| VPS41 (UniProt P49754) | -0.025 | -0.471 (active) | 0.004 | -0.018 | 0.007 |
| WDR24 (UniProt Q96S15) | 0.041 | -0.202 | 0.134 | 0.032 | 0.022 |
| YTHDF3 (UniProt Q7Z739) | 0.064 | 0.03 | -0.084 | -0.169 | 0.006 |
| WDR45 isoform 2 (UniProt Q9Y484) | 0.018 | 0.025 | 0.016 | 0 | 0.009 |
| WRN (UniProt Q14191) | 0.003 | -0.282 (active) | 0.035 | -0.013 | -0.005 |
| ZNF318 (UniProt Q5VUA4) | 0.064 | -0.332 (active) | -0.045 | -0.059 | -0.024 |
| YTHDC2 (UniProt Q9H6S0) | 0.061 | -0.231 (active) | -0.007 | 0.018 | 0.013 |
| VTN (UniProt P04004) | 0.126 | -0.07 | -0.076 | -0.085 | -0.146 |
| VPS13C (UniProt Q709C8) | 0.005 | 0.062 | -0.033 | 0.027 | -0.051 |
| USP48 (UniProt Q86UV5) | -0.054 | -0.528 (active) | 0.07 | 0.034 | -0.102 |
| VPS18 (UniProt Q9P253) | -0.016 | -0.386 (active) | 0.04 | 0.015 | -0.006 |
